The text below walks through data of PubChem BioAssay AID624141 (Broad Institute, 2012).

In all, about 17,000 compounds went through this assay and about 260 (1.5%) were called active.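 Rule for the calls: active = spot fluorescence over background with P-value below 7% in all four replicate spots, showing protein binding; inactive = the rest.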 This excerpt belongs to a sample that is enriched for actives.

Sequence of Myc proto-oncogene protein (Homo sapiens) (P01106 whole entry, looked up): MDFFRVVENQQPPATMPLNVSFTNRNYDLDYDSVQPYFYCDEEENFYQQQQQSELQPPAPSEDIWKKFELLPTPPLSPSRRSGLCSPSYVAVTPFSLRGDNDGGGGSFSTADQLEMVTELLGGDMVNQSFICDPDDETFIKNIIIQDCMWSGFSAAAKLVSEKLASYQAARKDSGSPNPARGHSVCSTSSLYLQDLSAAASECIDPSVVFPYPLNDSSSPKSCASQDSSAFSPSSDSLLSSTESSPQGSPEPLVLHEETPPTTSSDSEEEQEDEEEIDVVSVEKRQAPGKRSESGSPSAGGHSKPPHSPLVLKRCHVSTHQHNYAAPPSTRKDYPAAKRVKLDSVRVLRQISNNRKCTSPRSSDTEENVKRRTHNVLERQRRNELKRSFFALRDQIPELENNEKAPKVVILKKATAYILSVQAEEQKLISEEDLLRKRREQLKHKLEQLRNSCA

This experiment concerns the target Myc proto-oncogene protein (Homo sapiens) (UniProt P01106). The experiment can be described thus: binders of human c-Myc, primary screen, biochemical, small molecule microarray, anti-His fluorescence (AID 624141). The conditions noted are these: His-c-Myc binding.
As for `COC(=O)Cc1csc(Nc2c(C)n(C)n(-c3ccccc3)c2=O)n1`, the result was inactive.

As for `C[C@H](CO)N1C[C@H](C)[C@@H](CN(C)C(=O)Nc2ccccc2)Oc2ccc(NC(=O)C3CC3)cc2CC1=O`, the compound was called inactive.

For the compound `O=C1NC(Cc2c[nH]c3ccccc23)C(=O)N2CCCC12` (stereo not given), the compound was classed as inactive.

In the case of `Cc1noc(C)c1NC(=O)Nc1cccc2c1O[C@@H](CN(C)Cc1ccc3c(c1)OCO3)[C@@H](C)CN([C@@H](C)CO)C2=O`, the call was inactive.

For `C[C@H](CO)N1C[C@H](C)[C@@H](CN(C)C(=O)NC2CCCCC2)Oc2c(NC(=O)Nc3ccc(F)cc3)cccc2C1=O`, the call was inactive.

As for `COc1ccc(C#Cc2ccc3c(c2)[C@]2(C(=O)N3)[C@H](c3ccccc3OCCO)N3[C@H](c4ccccc4)[C@H](c4ccccc4)OC(=O)[C@H]3[C@@H]2C(=O)N2CCCCCCC2)cc1`, the compound was called active.

In the case of `O=C(NCCCn1ccnc1)c1cnn2c(C(F)(F)F)cc(-c3ccccc3)nc12`, the compound was classed as inactive.

In the case of `C[C@@H]1CN([C@H](C)CO)C(=O)c2cccc(NC(=O)Nc3ccc4c(c3)OCO4)c2O[C@H]1CN(C)S(=O)(=O)c1ccccc1`, the compound was called inactive.

For the compound `Cc1noc(C)c1S(=O)(=O)Nc1ccc2c(c1)C(=O)N([C@@H](C)CO)C[C@H](C)[C@@H](CN(C)C)OCCCC[C@@H](C)O2`, the compound was called inactive.

On to `COC(=O)COc1c(Sc2ccc([N+](=O)[O-])cc2)c(C)nn1-c1ccccc1`, for which the result was inactive.

With `O=C(CCCCCCC(=O)NOCc1ccccc1)NO`, the compound was called inactive.

Regarding `C[C@@H]1CN([C@@H](C)CO)C(=O)c2cccc(NC(=O)Nc3ccc(F)cc3)c2O[C@@H]1CN(C)Cc1ccc(C(=O)O)cc1`, the outcome was inactive.

For `Cn1c(OCc2cccnc2)nc2c1c(=O)n(Cc1ccc(Cl)c(Cl)c1)c(=O)n2C`, the result was inactive.

In the case of `Cc1noc(C)c1S(=O)(=O)Nc1ccc2c(c1)C(=O)N([C@H](C)CO)C[C@H](C)[C@H](CN(C)C(=O)CCC(F)(F)F)OCCCC[C@H](C)O2`, the compound was called active.

With `O=C(NCc1ccccc1)C1=C[C@H](C2CC2)C[C@H](OCc2ccc(CO)cc2)O1`, the result was inactive.

Regarding `COC1OC(O)C(O)C12CC[C@@]1(O2)[C@H](C)C[C@H]2OC(=O)[C@@]3(C)CCC[C@]1(C)C23` (stereo not given in full), the result was inactive.

Consider `Cn1nnc(NC(=O)COc2ccc(Cl)cc2Cl)n1`, for which the call was inactive.

With `C[C@@H]1CN([C@H](C)CO)C(=O)Cc2cc(NC(=O)C3CC3)ccc2O[C@H]1CN(C)Cc1ccc(Cl)c(Cl)c1`, the compound was classed as active.

Take `Cc1nnc(SCc2cc(=O)[nH]c(N3CCN(Cc4ccccc4)CC3)n2)s1`: the call was inactive.

Take `C[C@@H]1CCCCO[C@@H](CN(C)C(=O)c2ccccc2)[C@@H](C)CN([C@@H](C)CO)C(=O)c2cc(NS(=O)(=O)c3ccccc3)ccc2O1`: the outcome was inactive.

For `CC(C)NC(=O)N(C)C[C@H]1OCCCC[C@@H](C)Oc2ccc(NS(C)(=O)=O)cc2C(=O)N([C@H](C)CO)C[C@H]1C`, the call was inactive.

Take `CC(C)NC(=O)Nc1ccc2c(c1)C(=O)N([C@@H](C)CO)C[C@H](C)[C@H](CN(C)C(=O)c1ccccc1)OCCCC[C@@H](C)O2`: the outcome was inactive.

For the compound `C[C@H](CO)N1C[C@H](C)[C@@H](CN(C)Cc2ccc(C(F)(F)F)cc2)Oc2ccc(NC(=O)CCN3CCOCC3)cc2C1=O`, the compound was classed as inactive.

For the compound `C[C@@H]1CN([C@@H](C)CO)C(=O)c2cc(NS(C)(=O)=O)ccc2O[C@H]1CN(C)C(=O)Nc1ccc(F)cc1`, the call was inactive.

With `C[C@@H]1CN([C@H](C)CO)C(=O)Cc2cc(NS(=O)(=O)c3cccs3)ccc2O[C@@H]1CN(C)C(=O)Nc1ccc(F)cc1`, the compound was called inactive.

For `C[C@@H]1CCCCO[C@H](CN(C)C(=O)C2CCCCC2)[C@@H](C)CN([C@@H](C)CO)C(=O)c2cc(NC(=O)Nc3ccccc3)ccc2O1`, the call was active.

For `O=C(Nc1ccc(Cl)cc1C(=O)NCc1ccco1)c1ccco1`, the result was inactive.

As to `Cc1noc(C)c1NC(=O)N(C)C[C@@H]1Oc2ccc(NC(=O)Nc3ccc4c(c3)OCO4)cc2C(=O)N([C@H](C)CO)C[C@H]1C`, the compound was classed as inactive.

For the compound `CC(C)NC(=O)N(C)C[C@H]1OCCCC[C@@H](C)Oc2ccc(NC(=O)Nc3cccc4ccccc34)cc2C(=O)N([C@H](C)CO)C[C@@H]1C`, the compound was called inactive.

As for `CCOc1ccc(OCC(=O)Nc2cc(C)c(Cl)cc2OC)cc1`, the outcome was inactive.

`C/C(=C\CC[C@H](CO)[C@@H]1CC[C@]2(C)C3=C(CC[C@@]12C)[C@@]1(C)CCC(=O)C(C)(C)C1CC3)C(=O)O` (stereo not given in full): the outcome was inactive.

Take `C[C@@H]1CN([C@H](C)CO)C(=O)c2cccc(NS(=O)(=O)c3cccs3)c2O[C@@H]1CN(C)C(=O)Nc1cccc2ccccc12`: the compound was called inactive.

As to `CN(C)c1ccc(NC(=O)CSc2nc3c(c(C(F)(F)F)c2C#N)CCCCCC3)cc1`, the call was inactive.

For `c1ccc2[nH]c(NCCN3CCOCC3)nc2c1`, the compound was classed as inactive.

With `Cc1noc(C)c1NC(=O)N(C)C[C@@H]1Oc2ccc(NC(=O)C3CC3)cc2C(=O)N([C@H](C)CO)C[C@@H]1C`, the compound was called inactive.

`CC(C)NC(=O)N(C)C[C@H]1Oc2ccc(NC(=O)CCC(F)(F)F)cc2CC(=O)N([C@@H](C)CO)C[C@@H]1C`: the compound was classed as inactive.

As for `C[C@@H]1CN([C@H](C)CO)C(=O)c2cc(NS(=O)(=O)c3cn(C)cn3)ccc2O[C@@H](C)CCCCO[C@H]1CN(C)C`, the outcome was inactive.

Turning to `COC(=O)C1=CO[C@@H](O[C@@H]2O[C@H](CO)[C@@H](O)[C@H](O)[C@H]2O)[C@@H]2[C@@H](C)[C@@H](OC(=O)C3=CO[C@@H](O[C@@H]4O[C@H](CO)[C@@H](O)[C@H](O)[C@H]4O)[C@@H]4[C@@H](C)[C@@H](OC(C)=O)C[C@H]34)C[C@H]12`, the compound was classed as inactive.

`C[C@H]1CN([C@@H](C)CO)C(=O)Cc2cc(N(C)C)ccc2O[C@@H]1CN(C)S(=O)(=O)c1ccc(F)cc1`: the compound was called inactive.

As to `Cc1noc(C)c1S(=O)(=O)Nc1ccc2c(c1)CC(=O)N([C@@H](C)CO)C[C@H](C)[C@H](CN(C)S(=O)(=O)c1ccc(Cl)cc1)O2`, the compound was classed as inactive.

As to `O=C(C1=C[C@H](c2coc3ccccc3c2=O)C[C@H](OCc2ccc(CO)cc2)O1)N1CCOCC1`, the compound was called inactive.

`CN(C)c1nc(SCCO)nc(N(C)C)n1`: the outcome was inactive.

Consider `COc1cc(/C=C/C(=O)O[C@@H]2O[C@H](CO[C@@H]3O[C@H](CO)[C@@H](O)[C@H](O)[C@H]3O)[C@@H](O)[C@H](O)[C@H]2OC(=O)/C=C/c2cc(OC)c(O)c(OC)c2)cc(OC)c1O`, for which the outcome was inactive.

In the case of `C[C@@H]1CCCCO[C@H](CN(C)Cc2ccccc2)[C@H](C)CN([C@@H](C)CO)C(=O)c2cc(NS(=O)(=O)c3ccccc3)ccc2O1`, the result was inactive.

Turning to `O=C1O[C@H](c2ccccc2)[C@H](c2ccccc2)N2[C@H]1[C@@H](C(=O)N1CCN(c3ncccn3)CC1)[C@]1(C(=O)Nc3ccccc31)[C@H]2c1ccc(OCCO)cc1`, the call was inactive.
